Data published in paper PMC7862700, “An all-to-all approach to the identification of sequence-specific readers for epigenetic DNA modifications on cytosine”.

Columns and labels:
Experiment in all cases: DAPPL (digital affinity profiling via proximity ligation, sequencing); 10 mM Tris-HCl pH 7.5, 50 mM NaCl, 1 mM DTT, 4% glycerol, room temperature, 30 min; GST-TFs on glutathione beads, 16-mer random dsDNA library, 0.1% formaldehyde crosslink after washing; high values mean tight binding
[1] = target: T1, FEV (Homo sapiens, UniProt Q99581 1-238); settings: protein: recombinant; tags: N-terminal GST; dsDNA, one strand shown
T1 sequence: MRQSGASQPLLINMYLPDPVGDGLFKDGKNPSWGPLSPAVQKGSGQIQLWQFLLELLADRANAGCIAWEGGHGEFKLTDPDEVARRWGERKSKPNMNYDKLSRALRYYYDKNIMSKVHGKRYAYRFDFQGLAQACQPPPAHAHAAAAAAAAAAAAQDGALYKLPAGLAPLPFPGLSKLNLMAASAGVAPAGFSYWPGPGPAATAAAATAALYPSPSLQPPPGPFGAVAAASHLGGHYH
Summary of the method: (§1)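 Binding signal is each hexamer's read frequency for a factor divided by its frequency in the tag-only sample. The factors were GST-fused human transcription factors from yeast, captured on glutathione beads, DNA-barcoded and pooled with that sample. Pools were incubated with 200 nmole of a random double-stranded 16-mer DNA library in Tris/NaCl/DTT/glycerol buffer at room temperature for 30 min, then washed, crosslinked with 0.1% formaldehyde, proximity-ligated with BsaI/T4 ligase (1 h, 37 °C), PCR-amplified and sequenced on an Illumina NextSeq500.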

[2] = target: ETV5 (Homo sapiens, UniProt P41161 1-510); settings: protein: recombinant; tags: N-terminal GST; dsDNA, one strand shown
ETV5, sequence (P41161 whole entry): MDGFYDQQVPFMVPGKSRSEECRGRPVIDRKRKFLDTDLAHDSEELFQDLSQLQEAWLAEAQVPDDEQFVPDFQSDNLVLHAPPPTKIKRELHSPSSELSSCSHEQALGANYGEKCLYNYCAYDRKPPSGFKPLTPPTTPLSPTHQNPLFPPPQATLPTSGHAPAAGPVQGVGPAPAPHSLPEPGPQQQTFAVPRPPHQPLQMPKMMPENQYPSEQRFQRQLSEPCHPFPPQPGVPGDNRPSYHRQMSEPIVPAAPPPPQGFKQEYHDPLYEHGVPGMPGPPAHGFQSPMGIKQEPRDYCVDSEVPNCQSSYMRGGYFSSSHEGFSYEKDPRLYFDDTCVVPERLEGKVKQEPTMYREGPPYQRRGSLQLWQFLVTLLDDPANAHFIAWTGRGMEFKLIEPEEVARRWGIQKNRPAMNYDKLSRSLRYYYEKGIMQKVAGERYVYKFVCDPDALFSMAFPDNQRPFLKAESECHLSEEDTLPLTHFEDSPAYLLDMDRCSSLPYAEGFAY
Summary of the method: as §1

[3] = target: HSF1 (Homo sapiens, UniProt Q00613 1-529); settings: protein: recombinant; tags: N-terminal GST; chain copies: 3; dsDNA, one strand shown
HSF1, sequence (Q00613 whole entry): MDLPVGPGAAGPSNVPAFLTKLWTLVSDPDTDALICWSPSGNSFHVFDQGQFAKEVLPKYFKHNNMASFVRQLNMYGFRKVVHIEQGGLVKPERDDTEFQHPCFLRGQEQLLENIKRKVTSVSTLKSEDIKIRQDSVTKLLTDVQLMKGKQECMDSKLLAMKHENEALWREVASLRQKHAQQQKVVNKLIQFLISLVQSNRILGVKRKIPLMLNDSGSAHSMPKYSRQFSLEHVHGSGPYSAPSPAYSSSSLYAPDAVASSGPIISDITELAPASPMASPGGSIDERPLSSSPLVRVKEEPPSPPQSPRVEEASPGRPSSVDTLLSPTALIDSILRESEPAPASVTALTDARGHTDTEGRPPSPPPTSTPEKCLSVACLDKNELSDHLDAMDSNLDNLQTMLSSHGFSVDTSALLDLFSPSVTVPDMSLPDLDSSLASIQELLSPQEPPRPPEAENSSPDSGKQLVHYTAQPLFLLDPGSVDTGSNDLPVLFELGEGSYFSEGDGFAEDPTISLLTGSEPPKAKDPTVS
Summary of the method: as §1

[4] = target: T2, SPIC (Homo sapiens, UniProt Q8N5J4 1-248); settings: protein: recombinant; tags: N-terminal GST; dsDNA, one strand shown
T2 sequence: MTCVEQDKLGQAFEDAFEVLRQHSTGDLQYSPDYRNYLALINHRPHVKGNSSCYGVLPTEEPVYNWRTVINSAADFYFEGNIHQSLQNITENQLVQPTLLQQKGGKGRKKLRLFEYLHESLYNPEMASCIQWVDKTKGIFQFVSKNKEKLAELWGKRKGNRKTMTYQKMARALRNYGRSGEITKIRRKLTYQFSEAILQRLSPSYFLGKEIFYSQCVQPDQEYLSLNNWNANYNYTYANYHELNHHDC
Summary of the method: as §1

[5] = target: ELF4 (Homo sapiens, UniProt Q99607 1-663); settings: protein: recombinant; tags: N-terminal GST; dsDNA, one strand shown
ELF4, sequence (Q99607 whole entry): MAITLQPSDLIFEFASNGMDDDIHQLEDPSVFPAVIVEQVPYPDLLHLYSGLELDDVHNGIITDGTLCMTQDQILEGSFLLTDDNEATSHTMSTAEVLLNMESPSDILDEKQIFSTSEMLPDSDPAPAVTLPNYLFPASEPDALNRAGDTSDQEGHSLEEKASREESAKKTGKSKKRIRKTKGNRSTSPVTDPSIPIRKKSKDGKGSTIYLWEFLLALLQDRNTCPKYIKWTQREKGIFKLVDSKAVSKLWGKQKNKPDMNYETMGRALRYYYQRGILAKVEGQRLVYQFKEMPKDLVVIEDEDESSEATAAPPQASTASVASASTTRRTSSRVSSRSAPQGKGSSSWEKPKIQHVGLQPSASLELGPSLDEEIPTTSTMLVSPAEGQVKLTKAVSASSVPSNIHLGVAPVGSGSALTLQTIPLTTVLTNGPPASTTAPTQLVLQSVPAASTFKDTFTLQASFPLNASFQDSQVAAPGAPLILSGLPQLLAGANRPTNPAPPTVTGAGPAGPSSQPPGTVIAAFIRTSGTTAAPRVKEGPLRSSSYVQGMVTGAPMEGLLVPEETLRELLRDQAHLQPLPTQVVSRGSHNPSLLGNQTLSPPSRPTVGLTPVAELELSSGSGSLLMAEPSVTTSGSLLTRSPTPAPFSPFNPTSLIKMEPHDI
Summary of the method: as §1

[6] = target: T3, ELK4 (Homo sapiens, UniProt P28324-2 1-405); settings: protein: recombinant; tags: N-terminal GST; dsDNA, one strand shown
T3 sequence: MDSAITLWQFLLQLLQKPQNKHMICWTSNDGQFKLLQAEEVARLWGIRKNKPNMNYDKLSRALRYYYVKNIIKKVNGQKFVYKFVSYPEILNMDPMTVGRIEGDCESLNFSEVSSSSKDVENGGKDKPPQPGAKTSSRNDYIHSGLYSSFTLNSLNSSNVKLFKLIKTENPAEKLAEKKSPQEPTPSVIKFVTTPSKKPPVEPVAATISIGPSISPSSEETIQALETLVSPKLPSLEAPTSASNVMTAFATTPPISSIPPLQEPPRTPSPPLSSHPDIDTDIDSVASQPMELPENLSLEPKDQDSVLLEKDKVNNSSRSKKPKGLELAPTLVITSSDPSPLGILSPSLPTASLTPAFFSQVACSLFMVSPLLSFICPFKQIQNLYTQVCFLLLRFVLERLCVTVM
Summary of the method: as §1

[7] = target: T4, ETV2 (Homo sapiens, UniProt O00321 1-342); settings: protein: recombinant; tags: N-terminal GST; dsDNA, one strand shown
T4 sequence: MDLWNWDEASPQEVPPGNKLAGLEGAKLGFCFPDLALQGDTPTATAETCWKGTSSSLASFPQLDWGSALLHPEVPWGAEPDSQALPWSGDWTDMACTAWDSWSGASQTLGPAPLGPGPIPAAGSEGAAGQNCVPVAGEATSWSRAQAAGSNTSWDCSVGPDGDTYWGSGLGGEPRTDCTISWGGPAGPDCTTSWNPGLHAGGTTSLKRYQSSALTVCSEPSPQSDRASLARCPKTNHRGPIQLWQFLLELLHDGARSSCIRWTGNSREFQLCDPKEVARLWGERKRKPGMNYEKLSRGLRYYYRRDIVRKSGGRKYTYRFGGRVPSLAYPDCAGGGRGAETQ
Summary of the method: as §1

[8] = target: T5, ELF3 (Homo sapiens, UniProt P78545 1-371); settings: protein: recombinant; tags: N-terminal GST; dsDNA, one strand shown
T5 sequence: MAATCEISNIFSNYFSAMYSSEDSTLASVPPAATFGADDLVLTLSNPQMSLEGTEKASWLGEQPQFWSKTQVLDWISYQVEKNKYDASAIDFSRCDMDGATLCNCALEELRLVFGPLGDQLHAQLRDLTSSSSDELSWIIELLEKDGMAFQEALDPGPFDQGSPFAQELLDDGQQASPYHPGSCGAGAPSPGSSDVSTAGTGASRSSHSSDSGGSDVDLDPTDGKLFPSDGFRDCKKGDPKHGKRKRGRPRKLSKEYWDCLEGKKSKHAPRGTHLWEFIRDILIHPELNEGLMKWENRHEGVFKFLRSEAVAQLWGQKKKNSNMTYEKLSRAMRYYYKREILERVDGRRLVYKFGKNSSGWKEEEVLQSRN
Summary of the method: as §1

[9] = target: CRX (Homo sapiens, UniProt O43186 1-299); settings: protein: recombinant; tags: N-terminal GST; dsDNA, one strand shown
CRX, sequence (O43186 whole entry): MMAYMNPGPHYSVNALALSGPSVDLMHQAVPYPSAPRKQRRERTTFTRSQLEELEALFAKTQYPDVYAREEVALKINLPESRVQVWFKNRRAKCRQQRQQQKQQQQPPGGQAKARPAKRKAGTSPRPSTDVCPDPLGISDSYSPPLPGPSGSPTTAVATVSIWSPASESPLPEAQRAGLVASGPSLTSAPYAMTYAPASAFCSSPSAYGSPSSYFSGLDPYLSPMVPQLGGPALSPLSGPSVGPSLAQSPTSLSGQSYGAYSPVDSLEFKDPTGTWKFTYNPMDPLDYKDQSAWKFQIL
Summary of the method: as §1

[10] = target: ETV1 (Homo sapiens, UniProt P50549 1-477); settings: protein: recombinant; tags: N-terminal GST; dsDNA, one strand shown
ETV1, sequence (P50549 whole entry): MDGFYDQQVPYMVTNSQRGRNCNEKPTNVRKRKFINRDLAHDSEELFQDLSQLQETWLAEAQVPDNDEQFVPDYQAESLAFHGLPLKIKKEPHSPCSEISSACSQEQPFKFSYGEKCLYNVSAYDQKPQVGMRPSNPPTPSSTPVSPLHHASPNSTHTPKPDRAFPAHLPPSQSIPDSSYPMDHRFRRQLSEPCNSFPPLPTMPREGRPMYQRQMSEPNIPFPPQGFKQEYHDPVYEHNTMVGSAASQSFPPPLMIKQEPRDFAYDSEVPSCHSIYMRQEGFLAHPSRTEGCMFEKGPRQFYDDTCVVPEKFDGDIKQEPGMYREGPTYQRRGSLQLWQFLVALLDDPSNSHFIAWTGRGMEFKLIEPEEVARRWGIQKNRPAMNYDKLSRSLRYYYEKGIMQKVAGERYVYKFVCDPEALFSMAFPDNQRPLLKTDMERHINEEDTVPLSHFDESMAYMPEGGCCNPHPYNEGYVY
Summary of the method: as §1

[11] = target: T6, ERF (Homo sapiens, UniProt P50548 1-548); settings: protein: recombinant; tags: N-terminal GST; dsDNA, one strand shown
T6 sequence: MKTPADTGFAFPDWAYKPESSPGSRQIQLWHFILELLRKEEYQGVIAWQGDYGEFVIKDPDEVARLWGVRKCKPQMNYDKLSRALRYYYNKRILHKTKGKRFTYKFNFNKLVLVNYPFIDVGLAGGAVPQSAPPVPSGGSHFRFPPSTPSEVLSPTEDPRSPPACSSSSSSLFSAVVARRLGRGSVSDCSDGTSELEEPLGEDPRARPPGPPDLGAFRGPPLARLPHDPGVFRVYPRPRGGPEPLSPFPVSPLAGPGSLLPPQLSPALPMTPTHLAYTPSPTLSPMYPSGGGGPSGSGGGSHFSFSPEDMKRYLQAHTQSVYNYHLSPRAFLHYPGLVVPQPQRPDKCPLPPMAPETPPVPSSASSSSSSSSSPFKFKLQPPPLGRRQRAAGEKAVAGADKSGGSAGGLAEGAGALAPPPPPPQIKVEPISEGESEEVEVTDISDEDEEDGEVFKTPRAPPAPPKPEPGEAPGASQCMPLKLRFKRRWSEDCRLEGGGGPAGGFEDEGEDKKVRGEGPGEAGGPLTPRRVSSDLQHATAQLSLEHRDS
Summary of the method: as §1

[12] = target: T7, ETV3L (Homo sapiens, UniProt Q6ZN32 1-361); settings: protein: recombinant; tags: N-terminal GST; dsDNA, one strand shown
T7 sequence: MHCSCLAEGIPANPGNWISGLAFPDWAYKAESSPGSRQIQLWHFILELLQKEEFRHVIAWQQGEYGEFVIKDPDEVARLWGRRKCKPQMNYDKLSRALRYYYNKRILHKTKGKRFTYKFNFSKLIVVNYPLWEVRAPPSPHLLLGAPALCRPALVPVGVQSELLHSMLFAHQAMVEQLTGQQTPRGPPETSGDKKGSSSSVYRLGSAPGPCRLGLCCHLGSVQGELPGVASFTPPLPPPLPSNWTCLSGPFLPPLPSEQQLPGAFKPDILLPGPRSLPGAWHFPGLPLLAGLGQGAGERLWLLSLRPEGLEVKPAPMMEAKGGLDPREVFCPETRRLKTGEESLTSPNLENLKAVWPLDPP
Summary of the method: as §1

[13] = target: T8, ETS2 (Homo sapiens, UniProt P15036 1-469); settings: protein: recombinant; tags: N-terminal GST; dsDNA, one strand shown
T8 sequence: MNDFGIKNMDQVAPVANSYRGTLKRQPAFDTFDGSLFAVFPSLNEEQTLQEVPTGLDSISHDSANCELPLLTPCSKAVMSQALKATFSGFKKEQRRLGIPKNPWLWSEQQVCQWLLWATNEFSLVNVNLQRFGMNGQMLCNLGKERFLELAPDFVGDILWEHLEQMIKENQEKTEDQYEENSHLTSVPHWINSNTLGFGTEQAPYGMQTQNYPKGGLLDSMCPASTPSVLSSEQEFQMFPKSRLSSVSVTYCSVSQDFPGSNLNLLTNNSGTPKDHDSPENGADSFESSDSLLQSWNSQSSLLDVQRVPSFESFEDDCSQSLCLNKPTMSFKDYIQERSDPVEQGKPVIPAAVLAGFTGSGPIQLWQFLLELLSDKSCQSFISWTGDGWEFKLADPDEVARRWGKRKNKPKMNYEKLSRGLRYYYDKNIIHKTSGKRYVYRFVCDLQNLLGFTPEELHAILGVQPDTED
Summary of the method: as §1

[14] = target: T9, SPDEF (Homo sapiens, UniProt O95238 1-335); settings: protein: recombinant; tags: N-terminal GST; dsDNA, one strand shown
T9 sequence: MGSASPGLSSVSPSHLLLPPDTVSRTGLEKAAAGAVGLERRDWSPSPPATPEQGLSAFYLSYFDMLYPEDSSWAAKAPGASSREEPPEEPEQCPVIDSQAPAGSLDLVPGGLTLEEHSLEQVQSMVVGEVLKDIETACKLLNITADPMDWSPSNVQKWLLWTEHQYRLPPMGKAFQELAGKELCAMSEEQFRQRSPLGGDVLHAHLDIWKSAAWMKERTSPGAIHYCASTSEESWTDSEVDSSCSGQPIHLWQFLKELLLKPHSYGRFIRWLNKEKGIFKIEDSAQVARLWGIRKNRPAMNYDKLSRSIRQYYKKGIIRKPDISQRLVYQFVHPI
Summary of the method: as §1

[15] = target: T10, ETV7 (Homo sapiens, UniProt Q9Y603 1-341); settings: protein: recombinant; tags: N-terminal GST; dsDNA, one strand shown
T10 sequence: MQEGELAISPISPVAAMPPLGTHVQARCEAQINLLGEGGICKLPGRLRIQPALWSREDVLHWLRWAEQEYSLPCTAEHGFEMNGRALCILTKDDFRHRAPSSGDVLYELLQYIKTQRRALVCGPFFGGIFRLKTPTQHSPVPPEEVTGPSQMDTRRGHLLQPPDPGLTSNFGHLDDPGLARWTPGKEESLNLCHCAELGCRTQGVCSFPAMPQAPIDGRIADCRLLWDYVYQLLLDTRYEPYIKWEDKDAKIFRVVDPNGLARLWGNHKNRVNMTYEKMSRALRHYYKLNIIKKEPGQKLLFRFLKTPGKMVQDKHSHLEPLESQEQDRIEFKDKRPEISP
Summary of the method: as §1

[16] = target: T11, ELF5 (Homo sapiens, UniProt Q9UKW6-2 1-255); settings: protein: recombinant; tags: N-terminal GST; dsDNA, one strand shown
T11 sequence: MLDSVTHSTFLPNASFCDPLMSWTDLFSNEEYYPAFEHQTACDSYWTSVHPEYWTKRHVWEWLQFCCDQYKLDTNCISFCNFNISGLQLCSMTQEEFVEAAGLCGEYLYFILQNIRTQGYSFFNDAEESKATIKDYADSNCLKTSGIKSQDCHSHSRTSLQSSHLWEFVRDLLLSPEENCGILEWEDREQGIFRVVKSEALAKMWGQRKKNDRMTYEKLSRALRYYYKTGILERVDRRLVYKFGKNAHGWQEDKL
Summary of the method: as §1

[17] = target: T12, ETV3 (Homo sapiens, UniProt P41162-2 1-143); settings: protein: recombinant; tags: N-terminal GST; dsDNA, one strand shown
T12 sequence: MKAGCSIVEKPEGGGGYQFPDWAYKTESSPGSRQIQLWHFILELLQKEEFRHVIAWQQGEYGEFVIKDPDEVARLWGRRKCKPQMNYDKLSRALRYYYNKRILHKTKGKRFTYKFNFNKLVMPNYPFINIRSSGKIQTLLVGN
Summary of the method: as §1

[18] = target: ETV6 (Homo sapiens, UniProt P41212 1-452); settings: protein: recombinant; tags: N-terminal GST; dsDNA, one strand shown
ETV6, sequence (P41212 whole entry): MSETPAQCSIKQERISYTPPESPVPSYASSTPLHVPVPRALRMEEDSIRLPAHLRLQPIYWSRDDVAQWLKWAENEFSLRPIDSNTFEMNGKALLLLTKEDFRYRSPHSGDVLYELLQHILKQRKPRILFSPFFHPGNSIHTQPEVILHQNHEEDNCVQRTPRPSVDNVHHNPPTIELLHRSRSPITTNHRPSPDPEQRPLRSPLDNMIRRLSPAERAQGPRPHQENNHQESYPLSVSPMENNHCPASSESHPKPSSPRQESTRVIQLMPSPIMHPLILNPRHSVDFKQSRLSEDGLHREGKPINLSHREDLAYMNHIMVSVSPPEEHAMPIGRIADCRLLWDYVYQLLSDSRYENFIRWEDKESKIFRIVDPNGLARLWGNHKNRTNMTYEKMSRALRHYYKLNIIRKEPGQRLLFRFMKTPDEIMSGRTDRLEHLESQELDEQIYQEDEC
Summary of the method: as §1

Sequence: TCCCTA
- binding signal [1]: 1.2 fold enrichment (6-mer frequency, TF over GST control)
- binding signal [2]: 1.43 fold enrichment (6-mer frequency, TF over GST control)
- binding signal [3]: 1.32 fold enrichment (6-mer frequency, TF over GST control)
- binding signal [4]: 1.31 fold enrichment (6-mer frequency, TF over GST control)
- binding signal [5]: 1.31 fold enrichment (6-mer frequency, TF over GST control)
- binding signal [6]: 1.19 fold enrichment (6-mer frequency, TF over GST control)
- binding signal [7]: 1.25 fold enrichment (6-mer frequency, TF over GST control)
- binding signal [8]: 1.36 fold enrichment (6-mer frequency, TF over GST control)
- binding signal [9]: 1.47 fold enrichment (6-mer frequency, TF over GST control)
- binding signal [10]: 1.32 fold enrichment (6-mer frequency, TF over GST control)
- binding signal [11]: 1.43 fold enrichment (6-mer frequency, TF over GST control)
- binding signal [12]: 1.39 fold enrichment (6-mer frequency, TF over GST control)
- binding signal [13]: 1.32 fold enrichment (6-mer frequency, TF over GST control)
- binding signal [14]: 1.4 fold enrichment (6-mer frequency, TF over GST control)
- binding signal [15]: 1.16 fold enrichment (6-mer frequency, TF over GST control)
- binding signal [16]: 1.67 fold enrichment (6-mer frequency, TF over GST control)
- binding signal [17]: 1.38 fold enrichment (6-mer frequency, TF over GST control)
- binding signal [18]: 1.17 fold enrichment (6-mer frequency, TF over GST control)
